Results taken from PubChem BioAssay (Tox21).
Results filed as inconclusive are left out. Some structures have more than one record in an assay (separate samples or runs), and their calls can disagree. Activity calls are given as the source filed them. Unless noted, the call rests on the fitted dose curve; in most records, active means well fitted curve in the direction sought with a large enough effect in the repeat runs; inconclusive means weak or mixed curves; inactive means no such curve, though single readings can be large; an effect the other way counts as inactive or inconclusive.

How the values were obtained:
[1] = qHTS assay to identify small molecule agonists of the vitamin D receptor (VDR) signaling pathway - cell viability counter screen (AID 743224); further: nearly all actives have a fitted effect of over 50% in size; further: potency means the concentration at half of the fitted maximal effect; on activity change, negative = cytotoxicity: series mostly up to about 63 µM; on the % scale 0 is the no-effect control and ±100 the full control effect
Procedure, shortened: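 VDR-bla cells, 4 h after plating, exposed to compounds for 16 h at 37C; viability then read in the same wells as CellTiter-Glo luminescence after 30 min at room temperature, following the bla FRET read.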

[2] = qHTS assay to identify small molecule agonists of the NFkB signaling pathway (AID 1159509; active means well fitted curve in the direction sought with a large enough effect in the signal ratio in the repeat runs, not every such curve was filed as active; the % refers to the signal ratio; further: series mostly up to about 61 µM; on the % scale 0 is the no-effect control and ±100 the full control effect)
Procedure, shortened: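 After overnight attachment, reporter cells received test compounds, DMSO or positive controls and were incubated 5 hr at 37 C. FRET substrate was then added for 1.5 hr at room temperature before dual-emission fluorescence reading.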

[3] = qHTS assay to identify small molecule agonists of the NFkB signaling pathway - cell viability counter screen (AID 1159515; calls by dose curve; further: nearly all actives have a fitted effect of over 55% in size; further: potency means the concentration at half of the fitted maximal effect)
Procedure, shortened: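 NFkB-bla ME-180 cells, 2,000/well, plated overnight at 37 C; compound added for 5 hr at 37 C. Viability read in the same wells as the bla reporter, by CellTiter-Glo luminescence after 30 min at room temperature.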

[4] = qHTS assay to identify small molecule agonists of the endoplasmic reticulum stress response signaling pathway - cell viability counter screen (AID 1159517; calls by dose curve; further: nearly all actives have a fitted effect of over 50% in size; further: potency means the concentration at half of the fitted maximal effect)
Procedure, shortened: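 Cells, HeLa ESRE-bla; density, 1,500/well; dosing, 5 hr at 37 C, 5% CO2; readout, CellTiter-Glo luminescence after 30 min RT.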

[5] = qHTS assay to identify small molecule antagonists of the retinoid-related orphan receptor gamma (ROR-gamma) signaling pathway - cell viability counter screen (AID 1159520); further: nearly all actives have a fitted effect of over 50% in size; further: potency means the concentration at half of the fitted maximal effect
Procedure, shortened: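 Cytotoxicity was read from cellular ATP (CellTiter-Glo luminescence) after 16 hr at 37 C with 1 uM doxycycline induction. The inducer was added 2 hr after compound transfer to Tet-on ROR gamma CHO cells.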

[6] = molecular target: Nuclear receptor ROR-gamma (Homo sapiens) (UniProt P51449); assay: qHTS assay to identify small molecule antagonists of the retinoid-related orphan receptor gamma (ROR-gamma) signaling pathway (AID 1159521; further: nearly all actives have a fitted effect of over 50% in size; further: potency means the concentration at half of the fitted maximal effect)
Procedure, shortened: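 Antagonist read-out: drop in luminescence (ONE-Glo) from an RORE-LUC reporter in CHO cells with doxycycline-inducible ROR-gamma; 2 hr compound pretreatment, 1 uM doxycycline, 16 hr incubation at 37 C.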

[7] = qHTS assay to identify small molecule agonists of the AP-1 signaling pathway (AID 1159526; calls by dose curve; further: on the % scale 0 is the no-effect control and ±100 the full control effect)
[8] = qHTS assay to identify small molecule antagonists of the vitamin D receptor (VDR) signaling pathway - cell viability counter screen (AID 743225)
Procedure, shortened: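 Cytotoxicity counter screen read by CellTiter-Glo luminescence (30 min, room temperature) in the same wells as the VDR-bla antagonist readout. HEK 293T VDR-UAS-bla cells had 16 h at 37C with compound and 3 nM (final) 1-alpha,25-dihydroxyvitamin D3, then 2 h with FRET substrate.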

[9] = qHTS assay to identify small molecule agonists of the AP-1 signaling pathway - cell viability counter screen (AID 1159525; calls by dose curve; further: nearly all actives have a fitted effect of over 55% in size)
Procedure, shortened: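 Luminescent ATP readout (Cell Titer Glo, 30 min RT), normalised to DMSO and tetra n-octyl ammonium bromide controls. Cells were ME-180 AP-1-bla in 0.5% dialyzed FBS Opti-MEM, with a 5 h, 37 °C compound exposure.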

[10] = qHTS assay to identify small molecule agonists of the endoplasmic reticulum stress response signaling pathway (AID 1159516; active means well fitted activation curve with a large enough effect in the signal ratio in the repeat runs, not every such curve was filed as active; the % refers to the signal ratio; further: on the % scale 0 is the no-effect control and ±100 the full control effect)
Procedure, shortened: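 CellSensor ESRE-bla HeLa cells, 1,500 per well, plated overnight, then exposed to compounds for 5 hr at 37 C. Beta-lactamase reporter read with LiveBLAzer B/G FRET substrate after 2 hr at room temperature, 405 nm excitation, 460 and 530 nm emission.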

O=C(NCc1cccnc1)Nc1ccc([N+](=O)[O-])cc1
inactive: Potency [1] | outcome [2] | Potency [3] | Potency [4] | Potency [5] | Potency [6] | outcome [7]

COC(=O)C(Br)CBr (configuration not stated)
inactive: Potency [1] | Potency [8] | outcome [2] | Potency [3] | Potency [4] | Potency [9] | outcome [7]

O=C1C(=O)c2cccc3cccc1c23
inactive: Potency [8] | outcome [2] | Potency [3] | Potency [4] | Potency [5] | Potency [9]

CN1C(=O)NC(=O)C(C)(C2=CCCCC2)C1=O (configuration not stated)
inactive: Potency [1] | Potency [8] | outcome [2] | Potency [3] | Potency [4] | Potency [5] | Potency [6] | Potency [9] | outcome [7]

CC(C)=CCOc1c2occc2cc2ccc(=O)oc12
inactive: Potency [1] | Potency [8] | outcome [2] | Potency [3] | Potency [4] | Potency [5] | Potency [9] | outcome [7]

CC1(C)[C@H](C=C(Cl)Cl)[C@@H]1C(=O)O[C@@H](C#N)c1cccc(Oc2ccccc2)c1
inactive: Potency [1] | outcome [2] | Potency [3] | Potency [4] | Potency [5]
active: Potency [6] 54.5 µM

CNP(=O)(OC)Oc1ccc(C(C)(C)C)cc1Cl (configuration not stated)
inactive: Potency [1] | Potency [8] | outcome [2] | Potency [3] | Potency [4] | Potency [5] | Potency [9] | outcome [7]

COc1cc(CC(C)N)cc2c1OCO2 (configuration not stated)
inactive: Potency [1] | Potency [8] | outcome [2] | Potency [3] | Potency [4] | Potency [5] | Potency [6] | Potency [9] | outcome [7]

ClC=C(Cl)Cl
inactive: Potency [1] | Potency [8] | outcome [2] | Potency [3] | Potency [4] | Potency [5] | Potency [6] | outcome [7]

Cc1ccccc1CCl
inactive: Potency [1] | Potency [8] | outcome [2] | Potency [3] | Potency [4] | Potency [5] | Potency [6] | outcome [7]

CC(C)(OO)c1ccccc1
inactive: outcome [2] | Potency [3] | Potency [9] | outcome [7]
active: Potency [1] 54.9 µM | Potency [4] 43.6 µM

O=C(O)C(F)(F)C(F)(F)C(F)(F)C(F)(F)C(F)(F)C(F)(F)C(F)(F)C(F)(F)C(F)(F)C(F)(F)F
inactive: Potency [1] | Potency [8] | outcome [2] | Potency [3] | Potency [4] | Potency [5] | Potency [9] | outcome [7]

O=C1NCN(c2ccccc2)C12CCN(CCCOc1ccc(F)cc1)CC2
inactive: Potency [8] | outcome [2] | Potency [3] | Potency [4] | Potency [5] | Potency [9]

CCCCCCCCCC(=O)O[C@H]1CC[C@H]2[C@@H]3CCC4=CC(=O)CC[C@@H]4[C@H]3CC[C@]12C
inactive: Potency [8] | outcome [2] | Potency [3] | Potency [4] | Potency [6] | outcome [7]

CS/C(C)=N/OC(=O)N(C)SN(C)C(=O)O/N=C(\C)SC
inactive: Potency [1] | Potency [8] | outcome [2] | Potency [3] | Potency [4]
active: Potency [5] 43.3 µM | Potency [6] 38.6 µM

CCCN(CCC)c1c([N+](=O)[O-])cc(S(C)(=O)=O)cc1[N+](=O)[O-]
inactive: Potency [1] | Potency [8] | outcome [2] | Potency [3] | Potency [4] | Potency [5] | Potency [9] | outcome [7]

CCOP(=S)(OCC)Oc1nc(Cl)c(Cl)cc1Cl
inactive: Potency [1] | Potency [8] | outcome [2] | Potency [3] | Potency [4] | Potency [5]
27.4 µM (active) and inactive: Potency [6]

NCC(CC(=O)O)c1ccc(Cl)cc1 (configuration not stated)
inactive: activity change, negative = cytotoxicity [1] 15.2% [at 0.55 µM] | viability change, negative = cytotoxic [8] 6.5% [at 0.628 µM] | activation [2] 0.398% [at 0.628 µM] | activity, negative = cytotoxic [3] 1.83% [at 0.628 µM] | activity, negative = cytotoxicity [5] -1.2% [at 0.349 µM] | activity change, negative = inhibition [6] 4.26% [at 0.35 µM] | viability change, negative = cytotoxic [9] -1.57% [at 0.29 µM] | activation [7] -1.64% [at 0.29 µM]

CCOc1ccc(C(C)(C)COCc2cccc(Oc3ccccc3)c2)cc1
inactive: Potency [1] | Potency [8] | outcome [2] | Potency [3] | Potency [4] | Potency [5] | Potency [9] | outcome [7]

Nc1ccc(N=Nc2ccc(-c3ccc(N=Nc4c(S(=O)(=O)O)cc5cc(S(=O)(=O)O)c(N=Nc6ccccc6)c(O)c5c4N)cc3)cc2)c(N)c1
active: Potency [5] 15.7 µM
inactive: outcome [2] | Potency [3] | Potency [4] | Potency [9]

CCC(Cl)CCl (configuration not stated)
inactive: Potency [1] | Potency [8] | outcome [2] | Potency [3] | Potency [4] | Potency [5] | Potency [6] | Potency [9] | outcome [7]

c1ccoc1
inactive: Potency [1] | Potency [8] | outcome [2] | outcome [10] | Potency [4] | Potency [5] | Potency [6] | Potency [9] | outcome [7]

N#C/C(N)=C(/N)C#N
inactive: Potency [1] | Potency [8] | outcome [2] | outcome [10] | Potency [4] | Potency [5] | Potency [6] | Potency [9] | outcome [7]

CCOP(O)OCC
inactive: Potency [1] | Potency [8] | outcome [2] | outcome [10] | Potency [4] | Potency [5] | Potency [6] | Potency [9] | outcome [7]

CCOC(=O)CBr
inactive: Potency [1] | outcome [2] | outcome [10] | Potency [4] | Potency [5] | Potency [9] | outcome [7]

Cc1ccc2ccccc2c1
inactive: Potency [1] | Potency [8] | outcome [2] | outcome [10] | Potency [4] | Potency [5] | Potency [6] | Potency [9] | outcome [7]

NC(=O)C(Cl)(Cl)Cl
inactive: Potency [1] | Potency [8] | outcome [2] | outcome [10] | Potency [4] | Potency [5] | Potency [6] | outcome [7]

NNC(=O)c1cccnc1
inactive: Potency [1] | Potency [8] | outcome [2] | outcome [10] | Potency [4] | Potency [5] | Potency [6] | Potency [9] | outcome [7]

C=CC(=O)OCC(C)O (configuration not stated)
inactive: Potency [1] | Potency [8] | outcome [2] | outcome [10] | Potency [4] | Potency [5] | Potency [6] | Potency [9] | outcome [7]

COc1c(C(C)(C)C)cc([N+](=O)[O-])c(C)c1[N+](=O)[O-]
inactive: Potency [1] | Potency [8] | outcome [2] | outcome [10] | Potency [4] | Potency [5] | Potency [6] | Potency [9]

O=C1c2ccccc2C(=O)C1C(=O)C(c1ccccc1)c1ccccc1
inactive: Potency [8] | outcome [2] | Potency [3] | Potency [5] | Potency [9] | outcome [7]

O=Cc1ccc(Cl)cc1Cl
inactive: Potency [1] | Potency [8] | outcome [2] | outcome [10] | Potency [4] | Potency [5] | Potency [9] | outcome [7]

CCC(Br)(CC)C(=O)NC(N)=O
inactive: Potency [1] | Potency [8] | outcome [2] | outcome [10] | Potency [4] | Potency [5] | Potency [6] | Potency [9] | outcome [7]

Clc1cccc(SC2CCNCC2)n1
inactive: Potency [1] | Potency [8] | outcome [2] | outcome [10] | Potency [4] | Potency [5] | Potency [6] | Potency [9] | outcome [7]

C#CCOC(C(=O)OCCN(C)C)(c1ccccc1)c1ccccc1
inactive: Potency [1] | Potency [8] | outcome [2] | outcome [10] | Potency [4] | Potency [5] | Potency [6] | Potency [9] | outcome [7]

CCC(C)(NC(=O)c1cc(Cl)c(C)c(Cl)c1)C(=O)CCl (configuration not stated)
active: Potency [1] 55.3 µM | Potency [5] 21.8 µM
inactive: outcome [2] | Potency [3]

N#Cc1cc(I)c(O)c(I)c1
inactive: outcome [2] | outcome [10] | Potency [4] | Potency [5] | Potency [9] | outcome [7]

Clc1cccc2ccccc12
inactive: Potency [1] | Potency [8] | outcome [2] | outcome [10] | Potency [4] | Potency [5] | Potency [6] | outcome [7]

O=S1(=O)OC(c2cc(Br)c(O)c(Br)c2)(c2cc(Br)c(O)c(Br)c2)c2ccccc21
inactive: Potency [8] | outcome [2] | outcome [7]
active: Potency [3] 40 µM | Potency [5] 7.91 µM | Potency [6] 5.6 µM

S=C=NCc1ccccc1
inactive: Potency [8] | outcome [2] | Potency [3] | Potency [6] | Potency [9]

Cn1cc[n+](C)c1 (tested in a mixture with another compound)
inactive: Potency [1] | Potency [8] | outcome [2] | outcome [10] | Potency [4] | Potency [5] | Potency [6] | Potency [9] | outcome [7]

CN1C(=O)C(O)N=C(c2ccccc2)c2cc(Cl)ccc21 (configuration not stated)
inactive: Potency [1] | Potency [8] | outcome [2] | Potency [3] | Potency [5] | Potency [6] | outcome [7]
